Assay results from PubChem BioAssay AID1159580 (chemical genetic matrix, 2015).
Hit rate of the full screen: of about 5,500 compounds, about 2,000 (36%) were called active. Roughly 18% stayed inconclusive and do not appear here. No stated cut-off is given here; in the data, active means normalized growth mostly below about 0.91 (no sharp cut-off); inconclusive means no clear call, values can overlap the other calls; inactive means mostly above about 0.92. This is one part of the list.

Assay: chemical genetic growth profiling, strain panel (AID 1159580);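 further: tested at 20 µM; growth read once vehicle control cultures reached saturation at 30 °C; 1 = growth at the plate median or of vehicle wells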
Settings: growth OD
[1] = S. cerevisiae deletion strains, locus YAL013W, strain DEP1, stronger effect = lower value
[2] = S. cerevisiae deletion strains, locus YBR229C, strain ROT2, stronger effect = lower value
[3] = S. cerevisiae deletion strains, locus YDL101C, strain DUN1, stronger effect = lower value
[4] = S. cerevisiae deletion strains, locus YDL134C, strain PPH21, stronger effect = lower value
[5] = S. cerevisiae deletion strains, locus YDR150W, strain NUM1, stronger effect = lower value
[6] = S. cerevisiae deletion strains, locus YEL061C, strain CIN8, stronger effect = lower value
[7] = S. cerevisiae deletion strains, locus YGR078C, strain PAC10, stronger effect = lower value
[8] = S. cerevisiae deletion strains, locus YHR030C, strain SLT2, stronger effect = lower value
[9] = S. cerevisiae deletion strains, locus YHR087W, strain rtc3, stronger effect = lower value
[10] = S. cerevisiae deletion strains, locus YJL187C, strain SWE1, stronger effect = lower value
[11] = S. cerevisiae deletion strains, locus YJR043C, strain POL32, stronger effect = lower value
[12] = S. cerevisiae deletion strains, locus YJR075W, strain HOC1, stronger effect = lower value
[13] = S. cerevisiae deletion strains, locus YLR039C, strain RIC1, stronger effect = lower value
[14] = S. cerevisiae deletion strains, locus YLR058C, strain SHM2 (second series), stronger effect = lower value
[15] = S. cerevisiae deletion strains, locus YLR085C, strain ARP6, stronger effect = lower value
[16] = S. cerevisiae deletion strains, locus YLR262C, strain YPT6, stronger effect = lower value
[17] = S. cerevisiae deletion strains, locus YML094W, strain GIM5, stronger effect = lower value
[18] = S. cerevisiae deletion strains, locus YMR219W, strain ESC1, stronger effect = lower value
[19] = S. cerevisiae deletion strains, locus YMR263W, strain SAP30, stronger effect = lower value
[20] = S. cerevisiae deletion strains, locus YNL153C, strain GIM3, stronger effect = lower value
[21] = S. cerevisiae deletion strains, locus YNL298W, strain CLA4 (second series), stronger effect = lower value
[22] = S. cerevisiae deletion strains, locus YNL322C, strain KRE1, stronger effect = lower value
[23] = S. cerevisiae deletion strains, locus YNR030W, strain Alg12, stronger effect = lower value
[24] = S. cerevisiae deletion strains, locus YOL006C, strain TOP1, stronger effect = lower value
[25] = S. cerevisiae deletion strains, locus YPL055C, strain LGE1, stronger effect = lower value
[26] = S. cerevisiae deletion strains, locus YPL241C, strain CIN2, stronger effect = lower value
[27] = S. cerevisiae deletion strains, locus YPR135W, strain CTF4, stronger effect = lower value

Measured: normalized growth

O=[N+]([O-])c1ccc(C2N(Cc3ccccc3)CCC3CCCCN32)cc1 (configuration not stated)
inactive: [1] 1 | [2] 0.998 | [3] 1 | [4] 1.01 | [5] 0.997 | [6] 0.983 | [7] 1.01 | [8] 0.954 | [9] 0.985 | [10] 0.999 | [11] 1.01 | [12] 0.966 | S. cerevisiae deletion strains, locus YKL190W, strain CNB1, stronger effect = lower value 1.01 | [13] 1 | [14] 1.01 | [15] 1.02 | [16] 0.908 | [17] 0.983 | [18] 0.988 | [19] 0.998 | [20] 1.01 | [21] 1.01 | [22] 1.01 | [23] 1.02 | [24] 0.972 | [25] 0.985 | [26] 0.995 | [27] 1.03

COc1cc(Cl)c(Cl)cc1Cl
inactive: [1] 0.991 | [2] 1 | [3] 0.997 | [4] 0.997 | [5] 1.01 | [6] 0.992 | [7] 1 | S. cerevisiae deletion strains, locus YGR229C, strain SMI1, stronger effect = lower value 0.997 | [8] 0.94 | [9] 1.01 | [10] 0.999 | [11] 0.974 | [12] 1.03 | [13] 0.986 | [14] 0.994 | [15] 1.06 | [16] 0.96 | [17] 1.03 | [18] 1.01 | [19] 1.01 | S. cerevisiae deletion strains, locus YMR307W, strain GAS1, stronger effect = lower value 1.06 | [20] 0.983 | [21] 0.948 | [22] 1.01 | [23] 0.98 | [24] 0.949 | [25] 1.1 | [26] 1.02 | [27] 0.91 | S. cerevisiae strains, strain wild type, stronger effect = lower value 0.981

COP(=S)(OC)Oc1cc(Cl)c(Cl)cc1Cl
active: [8] 0.127 | S. cerevisiae deletion strains, locus YHR079C, strain IRE1, stronger effect = lower value 0.163 | S. cerevisiae deletion strains, locus YJL095W, strain BCK1, stronger effect = lower value 0.163 | S. cerevisiae deletion strains, locus YJR066W, strain TOR1, stronger effect = lower value 0.08 | S. cerevisiae deletion strains, locus YLR113W, strain HOG1, stronger effect = lower value 0.163 | S. cerevisiae deletion strains, locus YNL183C, strain NPR1, stronger effect = lower value 0.0646 | S. cerevisiae deletion strains, locus YOR231W, strain MKK1, stronger effect = lower value 0.152 | S. cerevisiae deletion strains, locus YPL256C, strain CLN2, stronger effect = lower value 0.151

CC(=O)Oc1ccc2c(c1)CCC1C2CCC2(C)C1CC(OC(C)=O)C2OC(C)=O (configuration not stated)
active: S. cerevisiae deletion strains, locus YPL106C, strain sse1, stronger effect = lower value 0.831
inactive: S. cerevisiae deletion strains, locus YAL021C, strain ccr4, stronger effect = lower value 0.948 | S. cerevisiae deletion strains, locus YAL026C, strain drs2, stronger effect = lower value 1.01 | S. cerevisiae deletion strains, locus YAL030W, strain snc1, stronger effect = lower value 0.97 | S. cerevisiae deletion strains, locus YBL061C, strain skt5, stronger effect = lower value 0.997 | S. cerevisiae deletion strains, locus YBR009C, strain hhf1, stronger effect = lower value 0.985 | S. cerevisiae deletion strains, locus YBR023C, strain chs3, stronger effect = lower value 0.983 | S. cerevisiae deletion strains, locus YBR171W, strain sec66, stronger effect = lower value 1 | S. cerevisiae deletion strains, locus YBR231C, strain swc5, stronger effect = lower value 0.982 | S. cerevisiae deletion strains, locus YBR279W, strain paf1, stronger effect = lower value 0.987 | S. cerevisiae deletion strains, locus YCL011C, strain gbp2, stronger effect = lower value 0.994 | S. cerevisiae deletion strains, locus YCL016C, strain dcc1, stronger effect = lower value 0.978 | S. cerevisiae deletion strains, locus YCL069W, strain vba3, stronger effect = lower value 0.993 | S. cerevisiae deletion strains, locus YCR088W, strain abp1, stronger effect = lower value 0.992 | S. cerevisiae deletion strains, locus YDL005C, strain med2, stronger effect = lower value 0.987 | S. cerevisiae deletion strains, locus YDL040C, strain nat1, stronger effect = lower value 0.975 | S. cerevisiae deletion strains, locus YDR001C, strain nth1, stronger effect = lower value 1.01 | S. cerevisiae deletion strains, locus YDR069C, strain doa4, stronger effect = lower value 0.954 | S. cerevisiae deletion strains, locus YDR137W, strain rgp1, stronger effect = lower value 0.925 | S. cerevisiae deletion strains, locus YDR159W, strain sac3, stronger effect = lower value 0.902 | S. cerevisiae deletion strains, locus YDR195W, strain ref2 0.992 | S. cerevisiae deletion strains, locus YDR297W, strain sur2, stronger effect = lower value 0.988 | S. cerevisiae deletion strains, locus YDR334W, strain swr1, stronger effect = lower value 0.987 | S. cerevisiae deletion strains, locus YDR335W, strain msn5, stronger effect = lower value 1.01 | S. cerevisiae deletion strains, locus YDR392W, strain spt3, stronger effect = lower value 0.856 | S. cerevisiae deletion strains, locus YEL003W, strain gim4, stronger effect = lower value 0.986 | S. cerevisiae deletion strains, locus YEL037C, strain rad23, stronger effect = lower value 1.02 | S. cerevisiae deletion strains, locus YEL061C, strain CIN8 (second series), stronger effect = lower value 1.01 | S. cerevisiae deletion strains, locus YER015W, strain faa2, stronger effect = lower value 0.985 | S. cerevisiae deletion strains, locus YER016W, strain bim1, stronger effect = lower value 0.973 | S. cerevisiae deletion strains, locus YER111C, strain swi4, stronger effect = lower value 0.994 | S. cerevisiae deletion strains, locus YER155C, strain BEM2 (second series), stronger effect = lower value 1 | S. cerevisiae deletion strains, locus YFR010W, strain ubp6, stronger effect = lower value 0.997 | S. cerevisiae deletion strains, locus YGL167C, strain pmr1, stronger effect = lower value 0.98 | S. cerevisiae deletion strains, locus YGL173C, strain kem1, stronger effect = lower value 0.99 | S. cerevisiae deletion strains, locus YGL227W, strain vid30, stronger effect = lower value 0.995 | S. cerevisiae deletion strains, locus YGL240W, strain doc1, stronger effect = lower value 0.935 | S. cerevisiae deletion strains, locus YGL253W, strain hxk2, stronger effect = lower value 0.997 | S. cerevisiae deletion strains, locus YHR013C, strain ard1, stronger effect = lower value 0.961 | S. cerevisiae deletion strains, locus YHR027C, strain rpn1, stronger effect = lower value 0.987 | S. cerevisiae deletion strains, locus YHR142W, strain chs7, stronger effect = lower value 0.968 | S. cerevisiae deletion strains, locus YJL092W, strain hpr5, stronger effect = lower value 1.01 | S. cerevisiae deletion strains, locus YJL095W, strain BCK1 (second series), stronger effect = lower value 0.984 | S. cerevisiae deletion strains, locus YJL115W, strain asf1, stronger effect = lower value 1.01 | S. cerevisiae deletion strains, locus YJL129C, strain trk1, stronger effect = lower value 0.967 | S. cerevisiae deletion strains, locus YJL154C, strain vps35, stronger effect = lower value 0.985 | S. cerevisiae deletion strains, locus YJL164C, strain tpk1, stronger effect = lower value 0.952 | S. cerevisiae deletion strains, locus YJL166W, strain qcr8, stronger effect = lower value 0.987 | [10] 0.99 | S. cerevisiae deletion strains, locus YKL160W, strain elf1, stronger effect = lower value 0.962 | S. cerevisiae deletion strains, locus YKR026C, strain gcn3, stronger effect = lower value 1.01 | S. cerevisiae deletion strains, locus YKR091W, strain srl3, stronger effect = lower value 0.988 | S. cerevisiae deletion strains, locus YLL001W, strain dnm1, stronger effect = lower value 1 | S. cerevisiae deletion strains, locus YLL026W, stronger effect = lower value 0.964 | S. cerevisiae deletion strains, locus YLL041C, strain sdh2, stronger effect = lower value 0.999 | S. cerevisiae deletion strains, locus YLR027C, strain aat2, stronger effect = lower value 0.995 | S. cerevisiae deletion strains, locus YLR221C, strain rsa3, stronger effect = lower value 0.978 | S. cerevisiae deletion strains, locus YLR258W, strain gsy2, stronger effect = lower value 0.988 | S. cerevisiae deletion strains, locus YLR262C, strain YPT6 (second series), stronger effect = lower value 0.877 | S. cerevisiae deletion strains, locus YLR320W, strain mms22, stronger effect = lower value 0.943 | S. cerevisiae deletion strains, locus YLR342W, strain FKS1, stronger effect = lower value 0.971 | S. cerevisiae deletion strains, locus YLR357W, strain rsc2, stronger effect = lower value 0.952 | S. cerevisiae deletion strains, locus YLR370C, strain arc18, stronger effect = lower value 0.989 | S. cerevisiae deletion strains, locus YLR384C, strain iki3, stronger effect = lower value 0.983 | S. cerevisiae deletion strains, locus YML120C, strain ndi1, stronger effect = lower value 0.997 | S. cerevisiae deletion strains, locus YMR058W, strain fet3, stronger effect = lower value 1 | S. cerevisiae deletion strains, locus YMR125W, strain sto1, stronger effect = lower value 1 | S. cerevisiae deletion strains, locus YMR129W, stronger effect = lower value 0.995 | S. cerevisiae deletion strains, locus YMR205C, strain PFK2, stronger effect = lower value 0.972 | S. cerevisiae deletion strains, locus YMR231W, strain pep5, stronger effect = lower value 0.996 | S. cerevisiae deletion strains, locus YNL071W, strain lat1, stronger effect = lower value 0.962 | S. cerevisiae deletion strains, locus YNL209W, strain ssb2, stronger effect = lower value 0.976 | S. cerevisiae deletion strains, locus YNL248C, strain rpa49, stronger effect = lower value 0.991 | S. cerevisiae deletion strains, locus YNL322C, strain KRE1 (second series), stronger effect = lower value 0.966 | S. cerevisiae deletion strains, locus YNR049C, strain mso1, stronger effect = lower value 1 | S. cerevisiae deletion strains, locus YOR001W, strain rrp6, stronger effect = lower value 0.983 | S. cerevisiae deletion strains, locus YOR070C, strain gyp1, stronger effect = lower value 0.995 | S. cerevisiae deletion strains, locus YOR080W, strain dia2, stronger effect = lower value 0.987 | S. cerevisiae deletion strains, locus YOR083W, strain WHI5, stronger effect = lower value 0.952 | S. cerevisiae deletion strains, locus YOR106W, strain vam3, stronger effect = lower value 0.954 | S. cerevisiae deletion strains, locus YOR265W, strain rbl2, stronger effect = lower value 0.996 | S. cerevisiae deletion strains, locus YOR270C, strain vph1, stronger effect = lower value 0.925 | S. cerevisiae deletion strains, locus YOR290C, strain snf2, stronger effect = lower value 0.97 | S. cerevisiae deletion strains, locus YPL051W, strain arl3, stronger effect = lower value 0.967 | S. cerevisiae deletion strains, locus YPL078C, strain atp4, stronger effect = lower value 0.987 | S. cerevisiae deletion strains, locus YPL240C, strain hsp82, stronger effect = lower value 0.995
